Test results: PubChem BioAssay (NCI)
Compounds without any hit were thinned out: in the full panel of roughly 79,000, 15% have a hit. Cut-off read from the data, not from the text of the source: active = growth inhibition above about 70%; inactive = the rest.

Key:
[1] = NCI Yeast Anticancer Drug Screen. Data for the rad50 strain (AID 155);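 note: 0% = growth of vehicle-only cultures of the same strain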; conditions: S. cerevisiae rad50 strain growth inhibition; at 50.0 µM; active compounds read high
Procedure, shortened: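 Compounds were tested on a yeast strain with an engineered DNA damage repair alteration; the reported value is growth inhibition normalised to vehicle treatment.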

[2] = NCI Yeast Anticancer Drug Screen. Data for the mec2-1 strain (AID 157); conditions: S. cerevisiae mec2-1 strain, at 50.0 µM, active compounds read high
Procedure, shortened: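 Yeast mec2-1 mutant treated with compound. Readout: growth inhibition vs vehicle controls.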

[3] = NCI Yeast Anticancer Drug Screen. Data for the sgs1 mgt1 strain (AID 161);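 note: 0% = growth of cultures given vehicle only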; conditions: S. cerevisiae sgs1 mgt1 strain, at 50.0 µM, active compounds read high
Procedure, shortened: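 Test agents were incubated with a DNA-repair-mutant yeast strain. Growth was then read and compared against vehicle-treated controls.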

[4] = NCI Yeast Anticancer Drug Screen. Data for the cln2 rad14 strain (AID 165);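 note: 0% = growth equal to vehicle treated cultures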; conditions: S. cerevisiae cln2 rad14 strain, at 50.0 µM, active compounds read high
Procedure, shortened: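 cln2 rad14 yeast strain; compound exposure; growth inhibition read vs vehicle controls.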

[5] = NCI Yeast Anticancer Drug Screen. Data for the bub3 strain (AID 167); conditions: S. cerevisiae bub3 mutant strain, at 50.0 µM, active compounds read high
Procedure, shortened: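 Growth of a checkpoint-deficient yeast mutant is measured after compound exposure. Values represent inhibition relative to vehicle.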

[6] = NCI Yeast Anticancer Drug Screen. Data for the mlh1 rad18 strain (AID 175); conditions: S. cerevisiae mlh1 rad18 strain growth inhibition; at 50.0 µM; active compounds read high
Procedure, shortened: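 Yeast w/ defined DNA-repair lesions; compound exposure; growth vs vehicle controls → % inhibition.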

Measured: growth inhibition

COc1cc(C(SCc2ccccc2)SCc2ccccc2)ccc1O
inactive: [1] 28.6% | [2] 12.2% | [3] 30.9% | [4] 28.6% | [5] 17.4% | [6] 28.6%

CC(=O)Oc1cc(C)c2c(c1C)C1OC(=O)C(C)C1CC2 (stereo not given)
inactive: [1] 12.6% | [2] -12.7% | [3] 18.6% | [4] 16.3% | [5] 4.8% | [6] 17.1%

Cc1cc(S(=O)(=O)Nc2nnc3c(Cl)cc(C(F)(F)F)cn23)c(S)cc1Cl
inactive: [1] -30.2% | [2] -35.2% | [3] -33.4% | [4] -14.3% | [5] 13.9% | [6] -20%

C=C(C)C#CCN(CCO)C(C)C
inactive: [1] -7.45% | [2] -30.3% | [3] -12.9% | [4] 9.2% | [5] -19.4% | [6] 4.75%

CC/C=C\CCOC(=O)C1OC1c1ccccc1 (stereo not given)
inactive: [1] 8.15% | [2] 17.3% | [3] -8.75% | [4] 10.9% | [5] 0% | [6] 1.5%

CC(=O)NC(Cc1c[nH]c2ccccc12)C(=O)O (stereo not given)
inactive: [1] -21.4% | [2] -37.8% | [3] -30.6% | [4] -23.4% | [5] -35.8% | [6] -5.65%

COc1ccc(-c2cc(C)n(C3OC(CO)C(O)C(O)C3O)c(=S)c2C#N)cc1 (stereo not given)
inactive: [1] 23.9% | [2] 8.15% | [3] -9.05% | [4] -19.1% | [5] -0.6% | [6] 13.7%

NC(CS)=NCc1ccccc1
inactive: [1] 0.65% | [2] -1.35% | [3] -12.9% | [4] -86.6% | [5] 8.85% | [6] -6%

CNC(=O)C1CCC(=O)N1Cc1c[nH]c2ccccc12 (stereo not given)
inactive: [1] -4.6% | [2] -8.65% | [3] -1.75% | [4] 2.25% | [5] 8.75% | [6] -5.45%

O=C1OC(=O)c2c(Br)c(Br)c(Br)c(Br)c21
inactive: [1] 5.9% | [2] 8.65% | [3] -16.4% | [4] -8.9% | [5] -10.9% | [6] 2.7%

O=C1C(O)=C(Cl)C(=O)C(OC2=C(Cl)C(=O)C(OC3=C(Cl)C(=O)C(OC4=C(Cl)C(=O)C(Cl)=C(Cl)C4=O)=C(Cl)C3=O)=C(Cl)C2=O)=C1Cl
inactive: [1] 9.55% | [2] 3.5% | [3] -17.3% | [4] -4.3% | [5] -2.35% | [6] 22.3%

CCOC(=O)C1=NN(c2ccccc2)C(=O)/C1=C\n1ccc(=O)[nH]c1=S
inactive: [1] -32.5% | [2] -43.8% | [3] -44.5% | [4] -36.1% | [5] -25.9% | [6] -60.8%

C=C1CCC2C(C)(CO)C(O)CCC2(C)C1CCC1=CCOC1=O (stereo not given)
inactive: [1] -22.4% | [2] -17.6% | [3] -3.2% | [4] 3.35% | [5] -4.4% | [6] -8.05%

Cc1cc([N+](=O)[O-])cc(C)c1N
inactive: [1] 1.6% | [2] -11% | [3] 3.3% | [4] -15% | [5] -4.5% | [6] 7.15%

CC[N+]1(C)CC2CCC1C2 (stereo not given)
inactive: [1] 4.55% | [2] 17.1% | [3] 14.5% | [4] -39.9% | [5] 5.85% | [6] -11.8%

CC1CCC(=O)CN1Cc1ccccc1 (stereo not given)
inactive: [1] 5.95% | [2] 4.45% | [3] 9.45% | [4] -11.6% | [5] 22.4% | [6] 4.85%

CC1CCOCO1 (stereo not given)
inactive: [1] -3.3% | [2] 0.1% | [3] -1.05% | [4] 1.75% | [5] 13.1% | [6] -9.2%

CN(C)C(=O)CCCC(=O)c1cccc([N+](=O)[O-])c1
inactive: [1] 9.55% | [2] 3.5% | [3] 3.7% | [4] 10.6% | [5] 16% | [6] -13.3%

CCCCCCOC(=O)CCBr
inactive: [1] 5% | [2] 2.35% | [3] -3.15% | [4] -4.55% | [5] 4.55% | [6] 1.4%

OCCNNCCO
inactive: [1] 13.3% | [2] 1.05% | [3] -14.7% | [4] -8.85% | [5] 15.1% | [6] 1.9%

O=C(O)CNC1=NCCN1
inactive: [1] -0.8% | [2] 2.5% | [3] -8.4% | [4] -41.4% | [5] -24.1% | [6] -3.2%

CC1CCCCc2nc3c(c(=O)n21)CCCC3 (stereo not given)
inactive: [1] 9.3% | [2] -11.8% | [3] 34% | [4] 0.25% | [5] 25.6% | [6] 41%

O=[N+]([O-])c1nccn1CCCl
inactive: [1] 20.1% | [2] -3.75% | [3] 2.35% | [4] -26.1% | [5] -9.85% | [6] -1.7%

O=c1oc(-c2ccccc2)nc2c1CCCS2
inactive: [1] -1.2% | [2] -0.95% | [3] -5.65% | [4] 1.85% | [5] -8.25% | [6] -3.05%

O=C(C[n+]1cccc(Cl)c1)c1ccccc1
inactive: [1] -3.55% | [2] 7.9% | [3] 7.9% | [4] -9.7% | [5] -4.85% | [6] -0.5%

[N-]=[N+]=NCN1C(=O)C2C3C=CC(C2C1=O)C1C2C(=O)N(CN=[N+]=[N-])C(=O)C2C31 (stereo not given)
inactive: [1] -3.2% | [2] -4.1% | [3] -39.4% | [4] 4.4% | [5] -25.8% | [6] -42.1%

CC(C)COC(=O)c1ccc(C(C)C)cc1
inactive: [1] 9.35% | [2] 8.8% | [3] 4.6% | [4] -9.8% | [5] 5.1% | [6] 4.45%

CC(C)C(C(N)=O)C(C)C
inactive: [1] 3.6% | [2] -6.4% | [3] -3.65% | [4] 10.7% | [5] 0% | [6] -1.2%

COC(=O)C1(CC(=O)/C=C/c2ccccc2)NC(=S)NC(=O)C1C#N (stereo not given)
inactive: [1] 15.7% | [2] -3.65% | [3] -8.4% | [4] 10.1% | [5] -19.9% | [6] 9.9%

COc1cc([N+](=O)[O-])c2ncccc2c1
inactive: [1] -15.9% | [2] -16% | [3] -7.6% | [4] 6.9% | [5] -3.1% | [6] 18.1%

Cc1nc(Nc2ccc(Cl)c(Cl)c2)sc1C(=O)/C=C/c1ccc2c(c1)OCO2
inactive: [1] 39.5% | [2] 23.1% | [3] 13.6% | [4] -2.2% | [5] -7.75% | [6] 38.3%

COc1cc(/C=C/C(=N\NC(=S)NN)c2sc(NNC(C)=O)nc2C)ccc1O
inactive: [1] 22.5% | [2] -4.5% | [3] 21.7% | [4] 9.1% | [5] 15.5% | [6] 19.2%

CC(=O)Oc1c(/C=C/c2ccccc2)c(OC(C)=O)c2cc(Br)ccc2c1OC(C)=O
inactive: [1] 13.1% | [2] 28.2% | [3] 25.2% | [4] -27% | [5] -17.2% | [6] 29.6%

COc1ccc(C(O)c2cc(C(F)(F)F)cc(C(F)(F)F)c2)cc1OC (stereo not given)
inactive: [1] 9.2% | [2] -11.6% | [3] 11.2% | [4] 8.2% | [5] 22.9% | [6] 14.3%

N[C@@H]1c2c(csc2Br)C(=O)[C@@H]1O
inactive: [1] -5.25% | [2] -6.55% | [3] 13.3% | [4] -6.8% | [5] 0.8% | [6] -14.6%

CC1=CC(=O)OC1=O
inactive: [1] 4.9% | [2] 15% | [3] 2.15% | [4] 8.9% | [5] 5.9% | [6] 22%

O=C(O)CCCCCCCCCCOc1ccc(Cl)cc1
inactive: [1] 24.2% | [2] -7.9% | [3] 10.1% | [4] -3.45% | [5] 11% | [6] -33.6%

CNc1ccc([N+](=O)[O-])cc1C(=O)OC
inactive: [1] 8% | [2] -6.1% | [3] -8.55% | [4] -46.2% | [5] -22.9% | [6] 22.9%

CSC(=Nc1ccc([N+](=O)[O-])cc1C#N)NC(=O)c1ccccc1
inactive: [1] -28.2% | [2] -19.9% | [3] -29.1% | [4] -15.1% | [5] -16.8% | [6] 9.55%

CC(C)C1OC2(CCCCC2)OCC1(C)C (stereo not given)
inactive: [1] 23.2% | [2] 14.8% | [3] 8.25% | [4] -8.35% | [5] 21.1% | [6] 23.4%
